Test results: PubChem BioAssay (Tox21)
Values without a mark were called inactive. Results filed as inconclusive are left out. A call without a number means that no potency is given here. Calls of active or inactive are those of the source. Unless noted, the call rests on the fitted dose curve; in most records, active means well fitted curve in the direction sought with a large enough effect in the repeat runs; inconclusive means weak or mixed curves; inactive means no such curve, though single readings can be large; an effect the other way counts as inactive or inconclusive.

Legend:
[1] = A CellTox Green Cytotoxicity Assay to monitor cytotoxicity in HEK293 cells - 32 hour (AID 1224881); further: nearly all actives have a fitted effect of over 40% in size
Outline: (§1)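 Dead-cell fluorescence measured kinetically: asymmetric cyanine dye, HEK293, 600 cells/well, 5 h settle, 23 nL cpd/DMSO, 37 C, reads 0–40 h every 8 h.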

[2] = A CellTox Green Cytotoxicity Assay to monitor cytotoxicity in HepG2 cells - 0 hour (AID 1224882); further: nearly all actives have a fitted effect of over 35% in size
Outline: (§2)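 First, HepG2 cells (600/well) mixed with reagent were plated; second, after 5 h at 37 C they received compounds via pintool; third, fluorescence was measured at 0 h through 40 h at 8 h intervals.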

[3] = A CellTox Green Cytotoxicity Assay to monitor cytotoxicity in HEK293 cells - 8 hour (AID 1224884); further: nearly all actives have a fitted effect of over 35% in size
Outline: as §1

[4] = qHTS RealTime-Glo MT Cell Viability Assay in HepG2 cells - 16 hour (AID 1224885); further: nearly all actives have a fitted effect of over 50% in size
Outline: (§3)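 Tox21 10K library screened in qHTS format on HepG2 cells carrying RealTime-Glo reagents. Compounds were added after a 5 h preincubation, and the luminescent signal from continuous culture was measured repeatedly during 40 h treatment.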

[5] = qHTS RealTime-Glo MT Cell Viability Assay in HEK293 cells - 8 hour (AID 1224887); further: top concentration of the series differs between compounds; nearly all actives have a fitted effect of over 50% in size
Outline: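 600 HEK293 cells per well, dispensed already mixed with RealTime-Glo MT reagents. Compound dosing came 5 h later. The same wells were read for luminescence at 0, 8, 16, 24, 32 and 40 h of exposure at 37 C.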

[6] = A CellTox Green Cytotoxicity Assay to monitor cytotoxicity in HEK293 cells - 16 hour (AID 1224888); further: nearly all actives have a fitted effect of over 35% in size
Outline: as §1

[7] = qHTS RealTime-Glo MT Cell Viability Assay in HepG2 cells - 0 hour (AID 1224889); further: nearly all actives have a fitted effect of over 50% in size
Outline: as §3

[8] = A CellTox Green Cytotoxicity Assay to monitor cytotoxicity in HepG2 cells - 8 hour (AID 1224890); further: nearly all actives have a fitted effect of over 45% in size
Outline: as §2

[9] = qHTS assay to identify small molecule antagonists of the estrogen receptor alpha (ER-alpha) signaling pathway using the BG1 cell line in the presence of 0.1 nM 17-beta-estradiol - cell viability counter screen (AID 1259241); further: nearly all actives have a fitted effect of over 40% in size
Outline: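 Following 5 days in phenol red-free medium with charcoal-stripped serum, VM7Luc4E2 cells received test compounds alongside 0.1 nM 17beta-estradiol (final) at 37C for 22 hr. Live cells were then quantified via protease-substrate fluorescence.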

[10] = qHTS assay to identify small molecule antagonists of the androgen receptor (AR) signaling pathway using the MDA cell line in the presence of 0.5 nM R1881 - cell viability counter screen (AID 1259242); further: nearly all actives have a fitted effect of over 45% in size
Outline: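 qHTS format. MDA-kb2 (MMTV-luc, AR/GR responsive) + cpd + 0.5 nM R1881 final, 16 hr 37C/0% CO2 → CellTiter-Fluor 30 min → fluorescence intensity.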

[11] = qHTS assay to identify small molecule HDAC inhibitors (AID 1259364);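 further: wild-type HCT-116 cells with endogenous class I/II HDAC activity; top concentration of the series differs between compounds; nearly all actives have a fitted effect of over 45% in size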
Outline: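 Quantitative high-throughput format: overnight-seeded HCT-116 cells got compounds for 2 hr at 37C; HDAC-Glo I/II reagent added, 30 min RT, luminescence measured.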

[12] = qHTS assay to identify small molecule antagonists of the sonic hedgehog signaling (Shh) pathway - cell viability counter screen (AID 1259367); further: nearly all actives have a fitted effect of over 55% in size
Outline: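 Fluorescence read-out (CellTiter-Fluor, 1 hr at 37C) taken after 23 hr compound treatment of 3T3 Gli1-Luc cells stimulated with conditioned medium. Cells were seeded at 2,000 per well and pre-incubated 4 hr.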

[13] = qHTS assay to identify small molecule agonists of the sonic hedgehog signaling (Shh) pathway (AID 1259368; calls by dose curve;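 further: NIH/3T3-derived 3T3Gli1-Luc cells carrying a stable Gli1-driven firefly luciferase reporter; series mostly up to about 92 µM; nearly all actives have a fitted effect of over 15% in size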)
Outline: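 Quantitative high-throughput format using a Gli1-driven firefly luciferase reporter line derived from NIH/3T3 cells. After a 24 hr compound treatment at 37 C and 5% CO2, luminescence reported Gli1 response element activity.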

[14] = A CellTox Green Cytotoxicity Assay to monitor cytotoxicity in HepG2 cells - 32 hour (AID 1224883); further: nearly all actives have a fitted effect of over 50% in size
Outline: as §2

[15] = qHTS RealTime-Glo MT Cell Viability Assay in HEK293 cells - 24 hour (AID 1224886)
Outline: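 Luminescence generated by NanoLuc from substrate produced by living HEK293 cells served as the viability signal. Each value reflects the reading at its stated time point during continuous 40 h compound exposure at 37 C.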

[16] = qHTS assay to identify small molecule HDAC inhibitors - cell viability counter screen (AID 1259365)
Outline: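 HCT-116 wild-type, overnight attachment; 2hr drug exposure, 37C; CellTiter-Glo luminescent ATP readout after 30min RT.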

[17] = qHTS assay to identify small molecule agonists of the sonic hedgehog signaling (Shh) pathway - cell viability counter screen (AID 1259366); further: nearly all actives have a fitted effect of over 50% in size; further: potency means the concentration at half of the fitted maximal effect
Outline: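 Compounds in DMSO were pin-transferred onto 3T3 Gli1-Luc cells that had settled 4hr; plates then stood 24hr at 37C and 5% CO2. One hour before the end, CellTiter-Fluor was added and fluorescence recorded.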

[18] = biological target: Androgen receptor (Homo sapiens) (UniProt P10275); test: qHTS assay to identify small molecule antagonists of the androgen receptor (AR) signaling pathway using the MDA cell line in the presence of 0.5 nM R1881 (AID 1259243); further: nearly all actives have a fitted effect of over 50% in size
Outline: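 Antagonist mode quantitative HTS in MDA-kb2 MMTV-luciferase cells, agonist R1881 at 0.5 nM final, 16 hr exposure at 37C and 0% CO2, luminescent detection.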

[19] = biological target: Estrogen receptor (Homo sapiens) (UniProt P03372); test: qHTS assay to identify small molecule antagonists of the estrogen receptor alpha (ER-alpha) signaling pathway using the BG1 cell line in the presence of 0.1 nM 17-beta-estradiol (AID 1259244); further: nearly all actives have a fitted effect of over 50% in size
Outline: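 Reporter is a stably transfected luciferase under four estrogen responsive elements in VM7Luc4E2 cells expressing native full-length ER-alpha; inhibition of 0.1 nM (final) 17beta-estradiol-driven signal over 22 h is read by luminescence.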

[20] = qHTS assay to identify small molecule phospholipidosis (PLD) inducers (AID 1259344; active means well fitted curve in the direction sought with a large enough effect; an effect the other way counts as inactive or inconclusive)
Outline: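 Read-out is LipidTOX Red fluorescence (ex 595/em 615) imaged in HepG2 cells after 24 h compound exposure at 37 C, with Hoechst nuclear counterstain (ex 352/em 461) allowing per-cell normalisation.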

Chain of Estrogen receptor (Homo sapiens) (P03372 whole entry, looked up): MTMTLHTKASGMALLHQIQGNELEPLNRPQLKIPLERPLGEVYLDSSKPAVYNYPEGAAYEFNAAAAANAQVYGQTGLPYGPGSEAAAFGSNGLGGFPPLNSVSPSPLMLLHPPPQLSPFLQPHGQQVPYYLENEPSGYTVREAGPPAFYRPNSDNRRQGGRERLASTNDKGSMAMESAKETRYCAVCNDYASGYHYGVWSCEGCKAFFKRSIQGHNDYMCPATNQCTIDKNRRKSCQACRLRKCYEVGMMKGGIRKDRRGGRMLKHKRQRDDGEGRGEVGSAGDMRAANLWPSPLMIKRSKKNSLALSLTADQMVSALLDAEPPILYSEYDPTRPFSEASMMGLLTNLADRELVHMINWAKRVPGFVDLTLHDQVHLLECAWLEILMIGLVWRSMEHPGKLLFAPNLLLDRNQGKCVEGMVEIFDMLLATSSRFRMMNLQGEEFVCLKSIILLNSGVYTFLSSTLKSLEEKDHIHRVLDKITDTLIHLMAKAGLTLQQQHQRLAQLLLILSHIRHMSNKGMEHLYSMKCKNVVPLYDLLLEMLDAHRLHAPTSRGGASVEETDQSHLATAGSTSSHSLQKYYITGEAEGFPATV
Chain of Androgen receptor (Homo sapiens) (P10275 whole entry, looked up): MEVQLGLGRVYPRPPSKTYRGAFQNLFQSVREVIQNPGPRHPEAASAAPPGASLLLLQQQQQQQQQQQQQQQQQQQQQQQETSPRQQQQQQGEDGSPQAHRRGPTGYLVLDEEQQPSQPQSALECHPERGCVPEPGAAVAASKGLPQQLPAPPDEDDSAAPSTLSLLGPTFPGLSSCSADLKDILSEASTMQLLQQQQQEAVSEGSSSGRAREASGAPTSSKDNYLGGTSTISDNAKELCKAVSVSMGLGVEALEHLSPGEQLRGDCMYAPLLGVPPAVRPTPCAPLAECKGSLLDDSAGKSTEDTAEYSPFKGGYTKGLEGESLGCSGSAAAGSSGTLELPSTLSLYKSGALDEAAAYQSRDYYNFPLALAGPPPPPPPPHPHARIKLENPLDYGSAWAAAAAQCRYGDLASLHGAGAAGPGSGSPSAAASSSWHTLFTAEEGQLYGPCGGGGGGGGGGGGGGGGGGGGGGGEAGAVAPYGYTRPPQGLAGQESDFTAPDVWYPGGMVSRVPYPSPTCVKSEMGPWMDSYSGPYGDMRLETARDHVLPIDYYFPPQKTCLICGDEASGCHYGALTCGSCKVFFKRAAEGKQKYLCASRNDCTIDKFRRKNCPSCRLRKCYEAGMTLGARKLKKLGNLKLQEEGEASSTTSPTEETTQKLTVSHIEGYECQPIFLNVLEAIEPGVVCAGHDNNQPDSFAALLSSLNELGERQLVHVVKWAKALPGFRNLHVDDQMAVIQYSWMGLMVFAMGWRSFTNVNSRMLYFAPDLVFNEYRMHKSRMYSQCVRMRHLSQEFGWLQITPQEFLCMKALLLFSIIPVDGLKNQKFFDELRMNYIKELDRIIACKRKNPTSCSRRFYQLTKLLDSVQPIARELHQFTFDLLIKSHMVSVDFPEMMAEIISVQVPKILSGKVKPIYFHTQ

Row | Structure (SMILES) | Potency [1] | outcome [2] | Potency [3] | Potency [4] | Potency [5] | Potency [6] | Potency [7] | Potency [8] | outcome [9] | outcome [10] | Potency [11] | Potency [12] | outcome [13] | Potency [14] | Potency [15] | outcome [16] | Potency [17] | Potency [18] | Potency [19] | outcome [20]
1 | [As]#[In] | inactive | inactive | inactive | inactive | inactive | inactive | inactive | inactive | inactive | inactive | inactive | inactive | inactive | – | – | – | – | – | – | –
2 | CCC#N | inactive | – | inactive | inactive | inactive | inactive | inactive | inactive | inactive | inactive | – | inactive | inactive | inactive | inactive | inactive | inactive | – | – | –
3 | O=C(N[C@H]1CN2CCC1CC2)c1cc2ccoc2cn1 | inactive | inactive | inactive | inactive | inactive | inactive | – | – | inactive | – | inactive | inactive | inactive | – | inactive | inactive | inactive | inactive | inactive | –
4 | CNC(=O)Oc1ccc(N(C)C)c(C)c1 | inactive | inactive | inactive | – | inactive | inactive | – | inactive | inactive | – | inactive | – | – | inactive | – | inactive | – | – | – | –
5 | O=NN1CCCCC1 | inactive | – | inactive | inactive | inactive | inactive | inactive | inactive | inactive | inactive | inactive | inactive | inactive | inactive | inactive | inactive | inactive | inactive | – | –
6 | Cc1cccc(C#N)c1 | inactive | – | inactive | inactive | inactive | inactive | – | inactive | inactive | inactive | inactive | inactive | inactive | inactive | inactive | inactive | inactive | – | inactive | –
7 | C[C@]12CC[C@H]3[C@@H](CCC4=CC(=O)CC[C@@]43C)[C@@H]1CC[C@@H]2C(=O)O | inactive | – | inactive | inactive | inactive | – | inactive | inactive | inactive | inactive | inactive | inactive | inactive | inactive | inactive | inactive | inactive | inactive | – | –
8 | CCOP(=S)(OCC)Oc1nc(Cl)n(C(C)C)n1 | inactive | – | inactive | inactive | inactive | inactive | inactive | – | inactive | inactive | inactive | inactive | – | inactive | inactive | inactive | inactive | – | inactive | –
9 | Nc1cc2c3c(c1)C(c1ccccc1)=N[C@@H](NC(=O)c1cccnc1)C(=O)N3CC2 | inactive | – | inactive | inactive | inactive | inactive | inactive | inactive | inactive | inactive | inactive | inactive | inactive | inactive | inactive | inactive | inactive | – | inactive | –
10 | CC(=O)C(Cl)Cl | inactive | inactive | inactive | – | inactive | inactive | inactive | inactive | inactive | inactive | – | – | inactive | – | inactive | inactive | inactive | – | inactive | –
11 | CC1=NNC(=O)N(/N=C/c2cccnc2)C1 | inactive | – | inactive | inactive | inactive | inactive | inactive | inactive | inactive | inactive | inactive | inactive | inactive | inactive | inactive | inactive | inactive | – | – | –
12 | CCC1(c2ccccc2)C(=O)N=C(O)NC1=O (stereo unspecified) | inactive | – | inactive | inactive | inactive | inactive | – | inactive | inactive | inactive | inactive | inactive | inactive | inactive | inactive | – | inactive | – | inactive | –
13 | O=[N+]([O-])c1cccc(O)c1 | inactive | – | inactive | – | inactive | inactive | inactive | inactive | inactive | inactive | inactive | inactive | – | inactive | inactive | inactive | – | – | – | –
14 | [Cl][Sn]([Cl])([Cl])[Cl] | – | inactive | inactive | inactive | inactive | – | inactive | inactive | inactive | – | inactive | inactive | – | inactive | – | – | inactive | – | – | –
15 | CCCCOC(=O)c1ccccc1N | – | – | inactive | inactive | inactive | – | inactive | inactive | inactive | inactive | inactive | inactive | inactive | – | – | inactive | inactive | – | – | –
16 | OCCSCSCCO | inactive | – | inactive | inactive | inactive | inactive | inactive | inactive | inactive | – | inactive | inactive | inactive | inactive | – | inactive | inactive | – | inactive | –
17 | COC(=O)C1=CCCN(C)C1 | inactive | – | inactive | – | inactive | inactive | inactive | inactive | inactive | inactive | – | inactive | – | – | inactive | inactive | inactive | – | – | inactive
18 | CC(C)(C)NCC(O)c1cc(Cl)c(N)c(Cl)c1 (stereo unspecified) | inactive | – | – | – | inactive | inactive | inactive | inactive | – | inactive | inactive | – | inactive | inactive | inactive | – | 11.9 µM (active) | inactive | – | inactive
